Assay [1] can be described thus: qHTS to identify inhibitors of the type 1 interferon - major histocompatibility complex class I in skeletal muscle: primary screen against the NCATS Pharmaceutical Collection (AID 1347407).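 Further: luminescence of HiBiT knocked into endogenous HLA-B as interferon-induced MHC class I level.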 Further: potency means the concentration at half of the fitted maximal effect. In short, it runs like this:
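A qHTS format is used: 8-point, 1:5 compound series with 46 uM top final concentration, applied alongside 4 ng/ml IFN-beta to HLA-B*08:01-HiBiT knock-in myoblasts. Luminescence is measured after 24 h treatment.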
Background: qHTS replaces the single test concentration by a dilution series.

For assay [2], the target named is Protein phosphatase 1D (Homo sapiens) (UniProt O15297). The assay can be described thus: RapidFire Mass Spectrometry qHTS Assay for Modulators of WT P53-Induced Phosphatase 1 (WIP1) (AID 1347424).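 Further: amount of dephosphorylated VEPPL-S-QETFS peptide product formed by WIP1.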 Further: potency means the concentration at half of the fitted maximal effect. On activity change, negative = inhibition: series mostly up to about 63 µM. The gist of the method:
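10 nM WIP1 + cpd, 1 h RT; + 2 uM VEPPL-pS-QETFS, 5 min RT; stop 0.5% formic acid; labelled product standard 1 uM; RapidFire MS. Buffer 50 mM Tris pH 7.5, 30 mM MgCl2, 1 mM TCEP.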

Assay [3] shares this target. The assay can be described thus: Rhodamine-PBP qHTS Assay for Modulators of WT P53-Induced Phosphatase 1 (WIP1) (AID 1347425). The gist of the method:
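Steps: enzyme with Rh-PBP sensor and compounds, room-temperature incubation of 1 hr, baseline read, addition of VEPPL-pS-QETFS (10 uM final), kinetic fluorescence reads at 525/598 nm. Activity equals final minus baseline signal.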

Assay [4] is described as follows: qHTS to identify inhibitors of the type 1 interferon - major histocompatibility complex class I in skeletal muscle: primary screen against the NCATS LOPAC collection (AID 1347405).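 Further: lytic HiBiT luminescence reporting HLA-B protein level.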 The gist of the method: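 Luminescence from HiBiT fused to endogenous HLA-B in CRISPR-engineered human myoblasts served as the read-out. Cells received 4.0 ng/ml IFN-beta plus compound (seven concentrations, 1:4.3 steps, highest 46 uM final) for 24 hrs before lytic detection.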

Assay [5] can be described thus: qHTS for inhibitors of adenylyl cyclases using a fission yeast platform: a pilot screen against the NCATS LOPAC library (AID 1347410). The gist of the method:
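Inhibition of GNAS-stimulated AC9 activity in S. pombe was inferred from derepression of a PKA-repressed fbp1-GFP reporter, measured as cytometric fluorescence after 18 h at 30C with compounds at up to 57 µM.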

Assay [6] can be described thus: qHTS to identify inhibitors of the type 1 interferon - major histocompatibility complex class I in skeletal muscle: primary screen against the NCATS Mechanism Interrogation Plate v5.0 (MIPE) Libary (AID 1347411). Further: nearly all actives have a fitted effect of over 65% in size. In short, it runs like this:
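Luminescence from HiBiT-tagged endogenous HLA-B*08:01 served as the MHC class I read-out. CRISPR-engineered C25cl48 human myoblasts received 4.0 ng/ml IFN-beta plus compound for 24 hrs, with an 11-point, 1:3 series topping at 46 uM final.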

34 compounds from PubChem BioAssay (NCATS) can be followed below.

The structures appear in SMILES notation. Unmarked numbers belong to inactive results. Results filed as inconclusive are left out. A call without a number means that no potency is given here. Active and inactive are the calls of the source. The call rests on the fitted dose curve; in most records, active means well fitted curve in the direction sought with a large enough effect; inconclusive means small, poorly fitted or top-dose-only effect, or another doubt; inactive means no such curve, though single readings can be large; an effect the other way counts as inactive or inconclusive.

Protein phosphatase 1D (Homo sapiens), sequence (O15297 whole entry, looked up): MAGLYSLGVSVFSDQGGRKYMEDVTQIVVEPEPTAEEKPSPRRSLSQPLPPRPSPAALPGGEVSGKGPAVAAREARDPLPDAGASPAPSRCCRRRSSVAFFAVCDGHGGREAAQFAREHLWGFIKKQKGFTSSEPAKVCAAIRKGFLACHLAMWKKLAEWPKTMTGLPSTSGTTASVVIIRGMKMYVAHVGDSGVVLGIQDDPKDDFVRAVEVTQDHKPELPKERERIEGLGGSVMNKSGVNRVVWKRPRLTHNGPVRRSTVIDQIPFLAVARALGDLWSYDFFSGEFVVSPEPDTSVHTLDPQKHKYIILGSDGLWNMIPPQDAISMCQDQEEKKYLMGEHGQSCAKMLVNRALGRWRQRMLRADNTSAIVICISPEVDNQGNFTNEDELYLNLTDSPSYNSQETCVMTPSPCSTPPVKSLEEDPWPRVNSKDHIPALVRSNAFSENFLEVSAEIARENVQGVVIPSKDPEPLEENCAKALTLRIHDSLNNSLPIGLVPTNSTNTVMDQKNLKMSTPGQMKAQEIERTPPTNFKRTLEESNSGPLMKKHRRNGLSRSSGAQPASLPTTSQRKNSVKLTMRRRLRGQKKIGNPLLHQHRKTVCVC

As to `N=C1N=C(N)c2cc3ccccc3cc21`, the Potency entry in assay [1] and in assay [2] was “inactive” in each case. For the same compound, the compound was called inactive in assay [3].
For the compound `CCCCCCCCCCCC(=O)[O][Sn]([CH2]CCC)([CH2]CCC)[O]C(=O)CCCCCCCCCCC`, the Potency entry in assay [1] and in assay [2] was “inactive” in each case.
Consider `c1ccc2sc(SSc3nc4ccccc4s3)nc2c1`, for which the Potency entry in assay [1] and in assay [2] was “inactive” each time. Besides, the compound was classed as inactive in assay [3].
Regarding `O=C(O)c1ccccc1Nc1cccc(C(F)(F)F)c1`, the Potency result in assay [1] was “inactive”.
Consider `COc1ccnc2c1CCCCC2S(=O)c1nc2ccccc2[nH]1` (stereo not given), for which the Potency entry in assay [1] and in assay [2] was “inactive” each time. In addition, the result in assay [3] was inactive.
For the compound `Oc1c(Br)cc(Br)c2cccnc12`, the Potency result in assay [1] and in assay [2] was “inactive” in each case. Besides, the call in assay [3] was inactive.
As for `CCCOC(=O)c1ccc(O)cc1`, the Potency entry in assay [1] and in assay [2] was “inactive” throughout. In addition, the outcome in assay [3] was inactive.
Take `CCCC(=O)OC[C@@H](OC(=O)CCC)[C@@H](OC(=O)CCC)[C@H](Cn1c2nc(=O)[nH]c(=O)c-2nc2cc(C)c(C)cc21)OC(=O)CCC`: the Potency entry in assay [1] was “inactive”.
`O=C(Nc1ccc2c(c1)CCN(Cc1ncn[nH]1)C2)c1ccccc1-c1ccc(C(F)(F)F)cc1`: the Potency result in assay [4] and in assay [6] was “inactive” each time. Also, the compound was called inactive in assay [5].
With `CCCCCCCCCCCCCCCCCC(=O)O`, the Potency entry in assay [1] and in assay [2] was “inactive” each time. Moreover, the call in assay [3] was inactive.
Take `Nc1nc2ccc([N+](=O)[O-])cc2s1`: the Potency entry in assay [1] and in assay [2] was “inactive” in each case.
`Clc1ccccc1-c1nc(-c2ccncc2)no1`: the Potency entry in assay [1] and in assay [2] was “inactive” each time. For the same compound, the result in assay [3] was inactive.
Consider `C#C[C@]1(O)CC[C@H]2[C@@H]3CCc4cc(O)ccc4[C@H]3CC[C@@]21C`, for which the Potency entry in assay [1] and in assay [2] was “inactive” in each case. Further, in assay [3], the outcome was inactive.
On to `Cc1ccc(C(=O)c2ccc(CC(=O)O)n2C)cc1`, for which the Potency result in assay [1] and in assay [2] was “inactive” each time. In assay [3], the compound was classed as inactive.
Turning to `CC(C)OC(=O)c1cc(C(=O)OC(C)C)cc([N+](=O)[O-])c1`, the Potency entry in assay [1] and in assay [2] was “inactive” in each case. The result in assay [3] was inactive.
With `C[N+]1(C)[C@@H]2CC(OC(=O)[C@H](CO)c3ccccc3)C[C@H]1[C@@H]1O[C@@H]12` (stereo not given in full), the Potency result in assay [1], in assay [6] and in assay [2] was “inactive” throughout. Further, the compound was called inactive in assay [3].
As for `CC(C(=O)O)c1ccc2c(c1)[nH]c1ccc(Cl)cc12` (stereo not given), the Potency result in assay [1] was “inactive”.
For `COc1ccc(-c2cc(=S)ss2)cc1`, the Potency result in assay [1] and in assay [2] was “inactive” each time.
On to `CCOC(=O)c1ccccc1O`, for which the Potency entry in assay [1] and in assay [2] was “inactive” throughout. Besides, the compound was classed as inactive in assay [3].
As to `O=C(O)Cc1cccc(-c2cc(CCCCCCc3ccc(O[C@H]4O[C@H](CO)[C@@H](O)[C@H](O)[C@@H]4O)c(-c4cccc(CC(=O)O)c4)c3)ccc2O[C@H]2O[C@H](CO)[C@@H](O)[C@H](O)[C@@H]2O)c1`, the activity change, negative = inhibition was -3.38% [at 0.727 µM] in assay [1], -6.57% [at 0.505 µM] in assay [2] and -0.323% [at 0.575 µM] in assay [3].
On to `O=Cc1ccc(O)c(O)c1O`, for which, in assay [1], the Potency result was “inactive”.
With `CC(C)(C)c1nnc(NS(=O)(=O)c2ccc(N)cc2)s1`, the Potency result in assay [1] and in assay [2] was “inactive” throughout.
Consider `O=C(OCc1ccccc1)c1ccccc1`, for which the Potency entry in assay [1] and in assay [2] was “inactive” in each case. Besides, the result in assay [3] was inactive.
As to `NCCO`, the Potency result in assay [1] and in assay [2] was “inactive” throughout. The outcome in assay [3] was inactive.
On to `COc1cc2c3cc1Oc1cc(ccc1O)C[C@@H]1c4c(cc(OC)c(O)c4Oc4ccc(cc4)C[C@@H]3N(C)CC2)CC[N+]1(C)C`, for which the Potency entry in assay [1] and in assay [2] was “inactive” in each case. In addition, the outcome in assay [3] was inactive.
Consider `O=C(CS)Nc1ccccc1`, for which the Potency result in assay [1] and in assay [2] was “inactive” in each case. Moreover, the call in assay [3] was inactive.
For `C#CC1(O)CC[C@H]2[C@@H]3CCC4=CCCC[C@@H]4[C@H]3CC[C@@]21C` (stereo not given in full), the Potency entry in assay [1] and in assay [2] was “inactive” in each case. In addition, the call in assay [3] was inactive.
As for `N=C(N)N`, the Potency result in assay [1] and in assay [2] was “inactive” each time. Moreover, the result in assay [3] was inactive.
`Nc1cc(-c2ccncc2)c[nH]c1=O`: the Potency entry in assay [1] was “inactive”. In assay [2], the Potency is 22.4 µM (active).
With `Oc1cc(O)cc(/C=C/c2ccc(O)c(O)c2)c1`, the Potency result in assay [4] and in assay [6] was “inactive” throughout. In addition, the call in assay [5] was inactive.
Turning to `O=C(/C=C/c1ccccc1)NCCO`, the Potency result in assay [1] and in assay [2] was “inactive” throughout. Also, the compound was classed as inactive in assay [3].
For the compound `Cc1c(C(=O)O)c(O)cc2c1C(=O)c1c(O)c([C@@H]3O[C@H](CO)[C@@H](O)[C@H](O)[C@H]3O)c(O)c(O)c1C2=O`, the Potency entry in assay [1] and in assay [2] was “inactive” throughout. Further, the call in assay [3] was inactive.
For `COC(=O)c1nc(Cl)c(Cl)nc1N`, in assay [1], the Potency is 10.5 µM (active). Also, the Potency entry in assay [2] is “inactive”. In addition, the outcome in assay [3] was inactive.
On to `C=CCCCCCCCCC(=O)O`, for which the Potency result in assay [1] and in assay [2] was “inactive” in each case. The compound was called inactive in assay [3].
